Compound activity from PubChem BioAssay.
Hits are enriched below; roughly 21% of the tested compounds scored in any of these assays.
D3 ag – activates the human D3 dopamine receptor. 0.58% of 410,000 active. max activation, %. AID 652048. D3R DiscoveRx beta-arrestin cells, luminescence, 90 min. P35462; in the data active = max activation above about 30%
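Agonist mode: compounds and dopamine controls were applied to plated cells for 90 min at 37 degrees C after an overnight attachment at 1500 cells/well. Luminescent read-out followed 30 - 60 minutes at room temperature with DiscoveRx detection reagent.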
IL1B secr inh – blocks inflammasome-driven IL-1 beta release; THP-1 LPS/ATP IL-1B secretion, AlphaLISA, 16 h; stronger effect = lower value; 4.7% of 360,000 active; activity change, % at 57.5 µM; AID 743279; in the data active = activity change below about -50%; inconclusive = mostly about -30% to -49%
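THP-1 cells pretreated 1 hr with compounds (up to 57.5 uM final), then stimulated with LPS (250 ng/mL final) plus ATP (1.25 mM final); secreted IL-1B measured by AlphaLISA after 16 hr, decreased signal indicating inhibition.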
ClpP mod – qHTS Assay for Activators of ClpP | ATP-dependent Clp protease proteolytic subunit (Bacillus subtilis (strain 168)), P80244 | purified B. subtilis ClpP, FRET peptide cleavage, 20 min | Potency, µM (series often up to 57.5 µM) | 1.9% of 340,000 active | AID 651965, 2013; active = well fitted falling curve with a large enough effect; inconclusive = small, poorly fitted or top-dose-only effect; inactive = no such curve, though single readings can be large or run the other way; also: the source files actives as falling curves though it sought activators and does not explain the sign; nearly all actives have a fitted effect of over 65% in size
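Buffer: 100 mM Tris/HCl pH8, 100 mM KCl, 0.05% low protease BSA, 2.5% glycerol, 0.01% Tween-20. ClpP 10 microg/mL final; 20 min RT; delta FRET normalized to ADEP and DMSO controls.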
DRD3 antagonist – antagonists of human D3 dopamine receptor; D3R cells, DiscoveRx beta-arrestin luminescence, antagonist mode; stronger effect = lower value; max response, negative = inhibition, %; 2.5% of 360,000 active; AID 652054; in the data active = max response below about -50%; inconclusive = no clear call, values can overlap the other calls
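Cells plated overnight at 1500 cells/well, then exposed to library compounds with dopamine controls for 90 minutes at 37 degrees C. DiscoveRx reagent added for 30–60 minutes at room temperature; luminescence read, quantitative HTS format.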
TDP1 cell CPT – growth inhibition of DT40 Tdp1-/-;hTDP1 cells with camptothecin (screen for TDP1 inhibitors). 12% of 420,000 active. Potency, µM (top dose mostly 46.2 µM), actives largely listed as inhibitors. chicken DT40 Tdp1-/-;hTDP1 cells + 20 nM CPT, ATP luminescence, 48 h. AID 686979; also: nearly all actives have a fitted effect of over 55% in size
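Cell growth measured by CellTiter-Glo luminescence after a minimum 48 h, 37 C compound exposure with 20 nM CPT in Tdp1-knockout DT40 cells stably expressing hTDP1, seeded 400/well; qHTS titration format.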
TDP1 cell noCPT – qHTS for Inhibitors of human tyrosyl-DNA phosphodiesterase 1 (TDP1): qHTS in cells in absence of CPT | DT40 Tdp1-/- hTDP1 cells, no CPT, ATP luminescence, 48 h | Potency, µM (series often up to 46.2 µM), usual class: inhibitors | 15% of 420,000 active; also: nearly all actives have a fitted effect of over 55% in size
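Camptothecin absent (DMSO only). Human TDP1-complemented DT40 knockout cells, 400 cells/well, 37 °C for minimum 48 hr; ATP measured via CellTiter-Glo, 30 min dark incubation, luminescence.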
Each line names hits and unclear results; the compound was inactive in the other large screens. Unless noted, calls follow the shape of the dose curve; as a rule, active = well fitted inhibition curve with a large enough effect; inconclusive = small, poorly fitted or top-dose-only effect; inactive = flat fitted curve, though single readings scatter.

CN(C)c1ccc(/C=C/c2ccnc3ccc(-c4ccccc4)cc23)cc1	TDP1 cell CPT inconclusive, TDP1 cell noCPT 14µM (no result: D3 ag, IL1B secr inh, DRD3 antagonist)
O=C(Cn1c(=O)n(Cc2ccc3c(c2)OCO3)c(=O)c2ccc(C(=O)NC3CCCCC3)cc21)Nc1ccccc1F	TDP1 cell CPT inconclusive, TDP1 cell noCPT inconclusive (no result: IL1B secr inh, DRD3 antagonist)
COc1ccc(NC(=O)N(C)C[C@@H]2OCc3cnnn3CCCC(=O)N([C@@H](C)CO)C[C@H]2C)cc1	none
CCN(CC(=O)NC1CC1)S(=O)(=O)c1ccc(OC)cc1	none
O=C(CSc1cccc2cccc(Cl)c12)NCc1cccs1	TDP1 cell CPT inconclusive, TDP1 cell noCPT 26µM (no result: ClpP mod)
COc1cccc(CNC(=O)CCC2CCCN(C(=O)C3=CC(=O)CC(C)(C)O3)C2)c1 (stereo not given)	TDP1 cell noCPT inconclusive (no result: ClpP mod)
COCCCNCCC(CCC(C)C)c1ccc2c(c1)OCO2 (stereo not given)	IL1B secr inh -70, DRD3 antagonist inconclusive, TDP1 cell CPT inconclusive, TDP1 cell noCPT 21µM
O=C(Cn1nc2c(cc1=O)CCCC2)NCc1ccc(Cl)cc1	TDP1 cell CPT 16µM, TDP1 cell noCPT 18µM (no result: IL1B secr inh, DRD3 antagonist)
COc1ccc(NS(=O)(=O)c2ccc(-c3coc(C)n3)cc2)cc1OC	IL1B secr inh inconclusive, TDP1 cell CPT 4.11µM, TDP1 cell noCPT 2.06µM
CSc1ccccc1NC(=O)CN1C(=O)C2CC=CCC2C1=O (stereo not given)	none
OC(COc1ccc(OCc2ccccc2)cc1)CN1CCCCC1 (stereo not given)	none
CCOC(=O)CSc1nnc2n(-c3ccccc3)c(=O)c3c4c(sc3n12)CC(C(C)(C)C)CC4 (stereo not given)	TDP1 cell CPT inconclusive, TDP1 cell noCPT inconclusive (no result: IL1B secr inh, DRD3 antagonist)
Cc1cc(Br)ccc1NC(=O)CNC(=O)CN1C(=O)NC2(CCCCCC2)C1=O	none
Fc1ccccc1-c1nc2c(s1)CCc1onc(-c3ccc(Br)cc3)c1-2	none
COc1ccc(C(=O)Nc2cccnc2Sc2ccc(Cl)cc2)cc1	TDP1 cell noCPT inconclusive
CC(C)(C)C(=O)n1nc(-c2ccccc2)oc1=O	ClpP mod 32µM
COc1ccc(-c2nnc3sc(-c4ccccc4OC)nn23)cc1	TDP1 cell noCPT inconclusive
O=C1Nc2ccccc2N(O)N1c1ccc(Cl)cc1	none (no result: ClpP mod)
CC(=O)c1ccc(Nc2ccc(-c3ccccc3C)nn2)cc1	TDP1 cell CPT inconclusive
CCCC(O)(CCC)C(=O)NN(C(=O)CCl)c1ccccc1	IL1B secr inh inconclusive, TDP1 cell CPT 11.6µM, TDP1 cell noCPT 10.3µM
COc1ccc(NC2=NC(=S)N(c3ccccc3C)C23CCCCC3)cc1	TDP1 cell CPT 23.1µM, TDP1 cell noCPT 25.9µM
CCOC(=O)C(C(=O)Nc1ccccn1)C1CCCCC1 (stereo not given)	ClpP mod 28µM
CCc1c(-c2ccccc2OC)ncn1Cc1cccc(-c2ccccc2)c1	IL1B secr inh -53, TDP1 cell CPT 0.65µM, TDP1 cell noCPT 0.52µM
Cc1ccc(S(=O)(=O)N2CCOC23CCN(S(=O)(=O)c2c(C)cc(C)cc2C)CC3)cc1	TDP1 cell CPT 18µM, TDP1 cell noCPT inconclusive
O=C1c2ccccc2C(=O)c2c1ncn2-c1ccccc1	TDP1 cell CPT 5.8µM, TDP1 cell noCPT 5.2µM
Cc1cc(C)cc(-n2c(SCC(=O)Nc3ccccc3F)nc3c(oc4ccccc43)c2=O)c1	TDP1 cell CPT 16µM, TDP1 cell noCPT 7.3µM (no result: IL1B secr inh, DRD3 antagonist)
COCCCNC(=O)c1cc(Nc2ccc(OC)cc2OC)nc2ccccc12	TDP1 cell CPT inconclusive, TDP1 cell noCPT inconclusive
CCCn1c(-c2cccnc2Cl)nc2cc(Cl)c(Cl)cc21	TDP1 cell CPT 14.6µM, TDP1 cell noCPT inconclusive
N#Cc1cccnc1N1CCN(C(C(=O)NC2CCCC2)c2ccc(F)cc2)CC1 (stereo not given)	TDP1 cell CPT inconclusive, TDP1 cell noCPT inconclusive
